Bioassay records as filed in PubChem BioAssay.
MEP2-GFP yeast = modulators of TOR pathway MEP2-GFP in S. cerevisiae; S. cerevisiae MEP2-GFP strain, flow cytometry GFP, 3 h; 100% = DMSO control level; GFP response vs DMSO, % at 10 µM; 330,000 compounds, 0.51% hits;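 active = GFP response versus DMSO above a set limit, roughly screen mean plus 3 SD, cut at about 180% in these data; inconclusive = fewer than 70 cells counted for a yeast strain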;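 also: median GFP fluorescence of the barcode-gated MEP2-GFP cells per well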
AGP1-GFP MLPCN = modulators of TOR pathway AGP1-GFP in S. cerevisiae; S. cerevisiae AGP1-GFP multiplex flow cytometry, 3 h; GFP as percent of DMSO wells; GFP response vs DMSO, % at 10 µM; 320,000 compounds, 0.02% hits; AID 2066;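 active = GFP response relative to DMSO above a set limit, near screen average plus 3 SD, cut at about 150% in these data; inconclusive = fewer than 70 cells counted for the yeast strain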;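 also: median GFP channel fluorescence of the gated AGP1 strain per well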
LAP4 TOR yeast = modulators of TOR pathway LAP4-GFP in S. cerevisiae; GFP response vs DMSO, % at 10 µM; S. cerevisiae LAP4-GFP multiplex, flow cytometry GFP, 3 h; median GFP as percent of DMSO wells; AID 2023; 320,000 compounds, 0.34% hits;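 active = GFP response vs DMSO above a set limit, about the screen mean plus 3 SD, cut at about 150% in these data; inconclusive = under 70 cell events counted for the yeast strain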
CIT2 TOR yeast = alters CIT2-GFP fluorescence in TOR pathway yeast screen. 320,000 compounds, 0.065% hits. AID 2029. GFP response vs DMSO, % at 10 µM. S. cerevisiae CIT2-GFP strain, flow cytometry, 3 h; 100 means same as DMSO wells;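 active = GFP response relative to DMSO above a set limit, near the screen mean plus 3 SD, cut at about 150% in these data; inconclusive = Fewer than 70 cells measured for a yeast strain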;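 also: ratio of well median GFP fluorescence to mean of DMSO wells on the plate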
RPL19A TOR yeast = yeast TOR pathway RPL19A-GFP modulation | S. cerevisiae RPL19A-GFP strain, flow cytometry, 3 h; hits give low values | percent response vs DMSO, % at 10 µM | 330,000 compounds, 0.3% hits;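 active = percent response vs DMSO below 50%; inconclusive = fewer than 70 events counted for the yeast strain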;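 also: median channel GFP fluorescence of the barcoded RPL19A-GFP strain; ratio of sample median GFP to plate DMSO average so 100% = DMSO; lower means less RPL19A-GFP as with rapamycin TOR inhibition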
LAP4-GFP pick2 = reconfirmed LAP4-GFP TOR pathway modulator in yeast; 590 compounds, 20% hits; AID 2621; GFP response vs DMSO, % at 10 µM; shares compounds with LAP4 TOR yeast; S. cerevisiae LAP4-GFP strain, flow cytometry GFP, 3 h;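 active = GFP signal as percent of the solvent control above about 150%, meaning raised reporter expression, limit read from the data; inconclusive = fewer than 70 cells counted in the well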;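 also: ratio of well median GFP fluorescence to plate DMSO mean so 100% = DMSO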
MEP2-GFP pick2 = yeast MEP2-GFP modulation, second cherry pick | 590 compounds, 10% hits | GFP response vs DMSO, % at 10 µM | AID 2622 | S. cerevisiae MEP2-GFP strain, flow cytometry GFP, 3 h | shares compounds with LAP4 TOR yeast;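 active = GFP signal above 150% of the solvent control wells, that is a rise of more than half; inconclusive = fewer than 70 yeast cells counted in the well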;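 also: median channel GFP fluorescence of all gated yeast cells per well; ratio of median GFP to plate DMSO average so 100% = DMSO level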
RPL19A-GFP pick2 = reconfirmed modulator of RPL19A-GFP TOR reporter in yeast; S. cerevisiae RPL19A-GFP strain, flow cytometry GFP, 3 h; hits give low values; 100% means same as DMSO wells; shares compounds with LAP4 TOR yeast; 590 compounds, 3% hits; GFP response vs DMSO, % at 10 µM; AID 2623;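 active = under 65% GFP response relative to DMSO; inconclusive = yeast strain with under 70 measured events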;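 also: median GFP channel fluorescence per well over the all cells gate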
CIT2 GFP CP2 = reconfirmed modulator of CIT2-GFP TOR reporter in yeast; shares compounds with LAP4 TOR yeast; S. cerevisiae CIT2-GFP strain, flow cytometry GFP, 3 h; DMSO control wells read 100%; GFP response vs DMSO, % at 10 µM; 590 compounds, 8% hits; AID 2624;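 active = GFP response vs DMSO above about 150%, limit read from the data; inconclusive = fewer than 70 events counted for a yeast strain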;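 also: median green fluorescence per well over all gated yeast cells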
AGP1-GFP pick2 = second confirmation of modulators of TOR reporter AGP1-GFP in yeast. shares compounds with LAP4 TOR yeast. S. cerevisiae AGP1-GFP strain, flow cytometry GFP, 3 h. percent response vs DMSO, % at 10 µM. 590 tested, under 10 active;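 active = over 150 percent of DMSO response; inconclusive = yeast strain measured with under 70 events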;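 also: median GFP channel fluorescence over all cells without mother daughter split; sample median GFP divided by mean DMSO control so 100% equals DMSO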
s288c autofluor = yeast s288c autofluorescence artifact, counter-screen | 610 tested, under 10 active | shares compounds with LAP4 TOR yeast | S. cerevisiae s288c, 520 nm autofluorescence, flow cytometry, 3 h; hits give high values; zero means same as solvent-only cells | fluorescence change (kMESF span) at 33 µM;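 active = fluorescence span over the dose series, or activity score, above about 33, limit read from the data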
Numbers without * were called inactive; ? = inconclusive; / = no result shown; [ ] = dose if it differs, or a comment. Shown are actives, neighbours in structure and some others; about 0.92% of the full set was active somewhere.

SMILES	MEP2-GFP yeast	AGP1-GFP MLPCN	LAP4 TOR yeast	CIT2 TOR yeast	RPL19A TOR yeast	s288c autofluor	others
CC12CC[C@H]3[C@@H](CCC4(O)C[C@H](O)CCC34/C=N/NC(=O)c3ccccc3[N+](=O)[O-])C1(O)CCC2C1=CC(=O)OC1 (some centres undefined)	106	104	/	100	96	/
O=C1NC(=O)C(=Cc2ccc(-c3ccc(F)cc3O)o2)C(=O)N1	90	82	116	68	94	/
CCCCCCCCn1sccc1=O	98	72	207*	86	88	1.6	LAP4-GFP pick2=180*;MEP2-GFP pick2=185*;RPL19A-GFP pick2=85;CIT2 GFP CP2=174*;AGP1-GFP pick2=87
N=Cc1c(O)n(-c2ccccc2)c(=O)n(-c2ccccc2)c1=O	216*[may fluoresce violet]	17	94	?	81	/
COc1ccccc1CCNC(=O)CCC(=O)N1CC2C[C@@H](C1)Cn1c2cccc1=O	86	97	101	92	95	/
CCCNC(=O)N1[C@H]2CC[C@@H]1C(C(=O)OC)=C(c1c(C)noc1C)C2	114	113	117	108	107	/
Cc1ccsc1/C=C1\C(=O)NC(=S)N(C)C1=O	87	56	52	90	55	-1.4	LAP4-GFP pick2=103;MEP2-GFP pick2=128;RPL19A-GFP pick2=67;CIT2 GFP CP2=79;AGP1-GFP pick2=64
O=C1NC(=O)C(=Cc2ccc(-c3ccc(S(=O)(=O)N4CCOCC4)cc3)o2)C(=O)N1	91	89	108	72	96	/
O=C1C(=O)c2ccccc2-c2ccccc21	99	77	105	81	95	2.1
CN1C(=O)C(=Cc2ccc(Sc3ccccc3)o2)C(=O)N(C)C1=O	82	71	121	70	90	/
CC[C@H](C)/C=C(C)/C=C/C1=CC2=C(Cl)C(=O)[C@@](C)(OC(C)=O)C(=O)C2=CO1	79	8	75	74	28*	2	LAP4-GFP pick2=71;MEP2-GFP pick2=97;RPL19A-GFP pick2=29*;CIT2 GFP CP2=77;AGP1-GFP pick2=14
Cn1c(O)c(Cc2cccc(Cl)c2Cl)c(=O)n(C)c1=O	102	101	91	102	102	/
CN1C(=O)/C(=C/c2ccc(Cl)s2)C(=O)NC1=S	85	70	118	92	100	/
Cc1ccc(-n2c(O)c(C=N)c(=O)n(-c3ccc(C)cc3)c2=O)cc1	103	99	97	103	101	/
CCCCCCCCc1ccc(O)cc1	99	97	111	89	98	/
O=C1NC(=O)C(=Cc2ccc(-c3ccc(Cl)cc3)o2)C(=O)N1	90	66	263*	57	71	0.5	LAP4-GFP pick2=198*;MEP2-GFP pick2=123;RPL19A-GFP pick2=84;CIT2 GFP CP2=103;AGP1-GFP pick2=89
CNC(=O)NC(O)C(Cl)(Cl)Cl (centres undefined)	104	102	110	91	96	/
O=C1NC(=O)C(=Cc2ccc(Sc3ccccc3)o2)C(=O)N1	85	62	164*	71	85	/
CN1C(=O)C(=Cc2ccc(Sc3ccccc3)o2)C(=O)N(C)C1=S	99	78	176*	83	74	/
